Records with an inconclusive call do not appear. Unmarked numbers belong to inactive results. Activity calls are given as the source filed them. Calls come from the whole dose curve; as a rule, active = well fitted curve in the direction sought with a large enough effect; inconclusive = small, poorly fitted or top-dose-only effect, or another doubt; inactive = no such curve, though single readings can be large; an effect the other way counts as inactive or inconclusive.
Key:
PA-1 = assay: Primary qHTS to identify gynecologic anti-cancer compounds using libraries of approved drugs and bioactive compounds (AID 1345084); details: Gynecologic cancer cell panel viability, ATPlite luminescence, 48 h; series mostly up to 57.5 µM; note: nearly all actives have a fitted effect of over 55% in size
Procedure, shortened: (§1)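 Five-concentration response, 48 h; readout is ATP-driven luciferase luminescence.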

Tov112D = assay: as above; details: Gynecologic cancer cell panel viability, ATPlite luminescence, 48 h; series mostly up to 57.5 µM
Procedure, shortened: as §1

[1] = qHTS assay to identify inhibitors of the type 1 interferon - major histocompatibility complex class I in skeletal muscle: Counter screen cell viability and HiBit confirmation (AID 1347412); details: iHSKM muscle cells + IFN-b, HiBiT or CellTiter-Glo, 24 h; for activity change, negative = inhibition: at 45.9 µM (top of the series); for all read-outs here: nearly all actives have a fitted effect of over 60% in size
Procedure, shortened: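 Luminescence read-out: Nano-Glo HiBiT lytic signal from C-terminally HiBiT-tagged HLA-B in CRISPR-edited human myoblasts, plus CellTiter Glo ATP as viability counter screen. IFN-beta 4.0 ng/ml; 24 hrs treatment at 37 C, 5% CO2.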

SKOV3 = assay: Primary qHTS to identify gynecologic anti-cancer compounds using libraries of approved drugs and bioactive compounds (AID 1345084); details: Gynecologic cancer cell panel viability, ATPlite luminescence, 48 h; series mostly up to 57.5 µM; note: nearly all actives have a fitted effect of over 55% in size
Procedure, shortened: as §1

Tov-21-G = assay: as above; details: Gynecologic cancer cell panel viability, ATPlite luminescence, 48 h; series mostly up to 57.5 µM
Procedure, shortened: as §1
% is set by controls: 0 for no effect and ±100 for the full control effect; potency is the fitted concentration of half-maximal effect.

## COc1ccc(F)c(F)c1C(=O)c1cnc(NC2CCN(S(C)(=O)=O)CC2)nc1N
PA-1
  Potency: 2.51 µM (active)
Tov112D
  Potency: 7.94 µM (active)
[1]; HiBiT
  Potency: 1.11 µM (active)
[1]; Viability
  activity change, negative = inhibition: 14.1%

## CC(C)c1nn(-c2c(Cl)cccc2Cl)c2nc(Cc3ccc(OCCO)cc3)[nH]c(=O)c12
PA-1
  Potency: 0.251 µM (active)
SKOV3
  Potency: 1.41 µM (active)
Tov112D
  Potency: 0.282 µM (active)

## CC1COC2(CCN(c3nc(=O)c4cc(C(F)(F)F)cc([N+](=O)[O-])c4s3)CC2)O1 (stereo not drawn)
PA-1
  Potency: inactive
SKOV3
  Potency: inactive
Tov112D
  Potency: inactive

## Cc1coc2c1C(=O)C(=O)c1c-2ccc2c1CCCC2(C)C
PA-1
  Potency: inactive
Tov112D
  Potency: inactive

## COc1cc2nccc(Oc3ccc(NC(=O)C4(C(=O)Nc5ccc(F)cc5)CC4)cc3)c2cc1OC
PA-1
  Potency: 7.94 µM (active)

## COc1cc2c(Oc3ccc4[nH]c(C)cc4c3F)ncnc2cc1OCCCN1CCCC1
PA-1
  Potency: inactive
Tov112D
  Potency: 12.6 µM (active)
[1]; HiBiT
  Potency: 19.8 µM (active)
[1]; Viability
  Potency: 19.8 µM (active)

## COC(=O)c1ccc2c(C(=Nc3ccc(N(C)C(=O)CN4CCN(C)CC4)cc3)c3ccccc3)c(O)[nH]c2c1
SKOV3
  Potency: inactive
Tov112D
  Potency: inactive

## CS(=O)(=O)N1CCN(Cc2cc3nc(-c4cccc5[nH]ncc45)nc(N4CCOCC4)c3s2)CC1
SKOV3
  Potency: 2.51 µM (active)
Tov112D
  Potency: inactive

## CC[C@@H]1C(=O)N(C)c2cnc(Nc3ccc(C(=O)NC4CCN(C)CC4)cc3OC)nc2N1C1CCCC1
[1]; Viability
  activity change, negative = inhibition: -4.51%

## Cc1c(NC(=O)OC[C@@H]2COCCN2)cn2ncnc(Nc3ccc4c(cnn4Cc4cccc(F)c4)c3)c12
Tov-21-G
  Potency: inactive
Tov112D
  Potency: inactive

## Nc1ncnc2c1c(-c1cccc(OCc3ccccc3)c1)cn2C1CC(CN2CCCC2)C1 (stereo not drawn)
Tov112D
  Potency: inactive

## C[C@@H]1COC(Nc2ccc3ncnc(Nc4ccc(OCc5nccs5)c(Cl)c4)c3c2)=N1
SKOV3
  Potency: 14.1 µM (active)
[1]; Viability
  activity change, negative = inhibition: -24%

## CCN1CCN(Cc2ccc(-c3cc4c(N[C@H](C)c5ccccc5)ncnc4[nH]3)cc2)CC1
[1]; HiBiT
  Potency: 19.8 µM (active)

From PubChem BioAssay (NCATS)
